The list is not random: actives were taken first. Their share in the collection is about 7.6%.
KB-3-1 tox – qHTS assay for MDR1-selective chemotherapeutics: Primary screen using the parental adenocarcinoma cell KB-3-1 | KB-3-1 viability, CellTiter-Glo ATP luminescence, 72 h | actives 1.4% (n = 400,000) | Potency, µM (doses to about 46.1 µM), actives largely listed as cytotoxic; note: nearly all actives have a fitted effect of over 60% in size
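Luminescent ATP read-out (CellTiter-Glo) measures survival of drug-naive KB-3-1 cells after 72 h compound exposure at 37 °C. Titration series was screened from lowest to highest concentration, with DMSO vehicle plates as background controls.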
MCF10A rereplic – A quantitative high throughput screen for small molecules that induce DNA re-replication in MCF 10a normal breast cells; Potency, µM (doses to about 46.1 µM), most hits filed as activators; AID 624296, 2012; actives 2.9% (n = 350,000); MCF 10A DNA re-replication, Hoechst nuclear intensity, 48 h; note: nearly all actives have a fitted effect of over 50% in size
SW480 rereplic – A quantitative high throughput screen for small molecules that induce DNA re-replication in SW480 colon adenocarcinoma cells; actives 1.8% (n = 340,000); SW480 DNA re-replication, Hoechst DNA content imaging, 48 h; Potency, µM (series often up to 46.1 µM), usual class: activators; AID 624297, 2012; note: nearly all actives have a fitted effect of over 55% in size
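Hoechst fluorescence of nuclei (405 nm excitation, 500-530 nm emission) measured by plate-scanning imager after 48 hr compound exposure at 37 C; re-replication scored as increased number of nuclei with elevated intensity.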
KCNH2 WT inh – qHTS for Inhibitors of KCHN2 3.1: Wildtype qHTS; Voltage-gated inwardly rectifying potassium channel KCNH2 (Homo sapiens), Q12809; activity change, % at 1.84 µM; U2OS, BacMam KCNH2, thallium flux FluxOr; stronger effect = lower value; actives 0.37% (n = 340,000);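 active = maximum activity change below -70%; inconclusive = maximum activity change between -70% and -50%; inactive = maximum activity change above -50%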
Target sequence (Q12809 whole entry, looked up): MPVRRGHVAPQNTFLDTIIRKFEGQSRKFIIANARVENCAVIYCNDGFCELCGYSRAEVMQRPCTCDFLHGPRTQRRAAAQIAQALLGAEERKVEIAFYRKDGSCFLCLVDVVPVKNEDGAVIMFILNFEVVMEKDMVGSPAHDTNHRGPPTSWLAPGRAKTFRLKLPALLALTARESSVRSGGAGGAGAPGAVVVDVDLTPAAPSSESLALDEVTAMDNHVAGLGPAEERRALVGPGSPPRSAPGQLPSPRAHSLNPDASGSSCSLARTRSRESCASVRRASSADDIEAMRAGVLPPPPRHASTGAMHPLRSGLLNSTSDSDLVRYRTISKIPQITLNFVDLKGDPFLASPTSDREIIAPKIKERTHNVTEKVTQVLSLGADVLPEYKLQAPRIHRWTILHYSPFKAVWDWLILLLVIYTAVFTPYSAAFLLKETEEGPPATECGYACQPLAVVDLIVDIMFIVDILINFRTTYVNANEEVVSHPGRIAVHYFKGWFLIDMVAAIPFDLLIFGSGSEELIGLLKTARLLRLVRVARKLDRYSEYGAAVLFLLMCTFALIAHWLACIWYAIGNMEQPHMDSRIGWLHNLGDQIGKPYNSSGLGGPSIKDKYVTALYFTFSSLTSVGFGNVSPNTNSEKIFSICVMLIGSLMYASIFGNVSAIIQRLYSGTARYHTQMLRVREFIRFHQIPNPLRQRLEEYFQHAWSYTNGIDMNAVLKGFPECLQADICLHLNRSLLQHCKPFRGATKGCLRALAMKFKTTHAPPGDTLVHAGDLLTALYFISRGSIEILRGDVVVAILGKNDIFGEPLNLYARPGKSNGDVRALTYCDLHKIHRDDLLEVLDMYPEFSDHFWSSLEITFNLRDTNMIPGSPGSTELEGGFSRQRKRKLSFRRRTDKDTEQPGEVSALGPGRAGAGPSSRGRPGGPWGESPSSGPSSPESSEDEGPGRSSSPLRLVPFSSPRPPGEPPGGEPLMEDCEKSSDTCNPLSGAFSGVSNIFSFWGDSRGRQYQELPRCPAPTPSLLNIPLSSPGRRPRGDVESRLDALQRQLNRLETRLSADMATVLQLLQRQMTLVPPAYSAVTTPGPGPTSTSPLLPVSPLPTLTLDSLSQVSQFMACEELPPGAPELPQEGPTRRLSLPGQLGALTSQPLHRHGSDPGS
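U2OS cells were transduced with wild-type KCNH2 virus (2.03 x 10^8 / mL) for 4 h at room temperature, then cultured overnight at 37 C. Thallium flux was read with FluxOr dye. Rate constants were normalized to DMSO controls.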
KCNH2 3.1 inh – qHTS for Inhibitors of KCHN2 3.1: Mutant qHTS; actives 0.95% (n = 340,000); activity change, % (tested at about 1.8 µM); Potassium voltage-gated channel subfamily H member 2, brain isoform KCNH2 3.1 (human); U2OS KCNH2 3.1, thallium flux FluxOr; stronger effect = lower value;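 active = maximum activity change below -70%; inconclusive = maximum activity change from -70% to -50%; inactive = maximum activity change above -50%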;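 note: thallium influx rate constant from kinetic fluorescence after stimulation buffer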
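Normalized rate constant (relative to positive and negative DMSO controls) derived from a 2 min kinetic fluorescence read after stimulation; U2OS cells expressing the 3.1 isoform via virus at 1.77 x 10^8 /mL.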
KB-V1 MDR tox – qHTS assay for MDR1-selective chemotherapeutics: Primary screen using the drug-selected MDR subline cells KB-V1; actives 3.4% (n = 400,000); Potency, µM (titrated, usually from 46.1 µM), hits mostly cytotoxic; KB-V1 MDR cells viability, CellTiter-Glo, 72 h; note: nearly all actives have a fitted effect of over 60% in size
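Cells of the MDR subline KB-V1 are plated, dosed with compound at multiple concentrations, and incubated 72 h at 37 degrees C; CellTiter-Glo is then added and luminescence read after 10 min.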
Of the large screens only hits and unclear results are named; the others gave an inactive call; ! = not active in a repeat. Unless noted, calls come from the whole dose curve; as a rule, active = well fitted curve in the direction sought with a large enough effect; inconclusive = small, poorly fitted or top-dose-only effect, or another doubt; inactive = no such curve, though single readings can be large; an effect the other way counts as inactive or inconclusive.

Cc1cc(C)c(NC(=O)CNC(=O)c2ccc3ncsc3c2)c(C)c1	none
O=C(Nc1ccc(Cl)cc1)C1CCCCN1S(=O)(=O)c1ccccc1 (centres undefined)	KB-3-1 tox 23µM, MCF10A rereplic inconclusive, SW480 rereplic inconclusive, KB-V1 MDR tox 3.7µM
CCCCn1c(SCC(=O)Nc2nnc(C(C)C)s2)nc2c1c(=O)n(C)c(=O)n2C	KB-3-1 tox inconclusive, MCF10A rereplic inconclusive, KB-V1 MDR tox 2.31µM
Cc1ccc(NC(=O)C2CCN(S(=O)(=O)c3cccs3)CC2)cc1	none
CC1=C(C(=O)OC(C)C)C(c2ccc3c(c2)OCO3)NC(=O)N1 (centres undefined)	none
CCOC(=O)CC1=C(C(=O)OCC)C(c2cccs2)C(C#N)=C(N)O1 (centres undefined)	KB-V1 MDR tox inconclusive
COc1ccccc1-c1nc2ccccc2c(=O)n1NC(=O)c1cccs1	MCF10A rereplic inconclusive
NC(=O)NC(=O)COC(=O)c1cccc(NS(=O)(=O)/C=C/c2ccccc2)c1	none
O=C(c1cc(-c2ccncc2)nc2ccc(Cl)cc12)N1CCN(C(=O)C2CCCO2)CC1 (centres undefined)	none
Cc1ccnc(NC(=O)CSc2ccc3c(c2)OCCO3)c1	KB-V1 MDR tox 18.4µM
CC(C)(C)c1cc(C(=O)NNc2ccc(OC(F)(F)F)cc2)n(Cc2ccccc2)n1	MCF10A rereplic 18µM, KB-V1 MDR tox inconclusive
Cc1ccc(-c2nnc(CSc3nnc(COc4ccccc4)n3-c3ccccc3)o2)cc1	MCF10A rereplic 12µM
Cc1ccc(C(=O)NC(C)C2CC3CCC2C3)cc1 (centres undefined)	MCF10A rereplic inconclusive
COCC(C)NC(C(=O)Nc1ccc(Cl)c([N+](=O)[O-])c1)c1ccccc1 (centres undefined)	KB-V1 MDR tox 16.4µM
CCOc1ccc(NC(=O)Cn2cc(C(=O)c3ccc(F)cc3)c(=O)c3cc4c(cc32)OCCO4)cc1	none (no result: MCF10A rereplic, SW480 rereplic, KCNH2 WT inh, KCNH2 3.1 inh)
CN1C=C/C(=C\c2cc[n+](C)c3ccccc23)c2ccccc21	MCF10A rereplic 0.581µM
Cc1ccc(-n2c(=O)c3ccccc3n(CC(=O)C(C)(C)C)c2=O)cc1	none
O=C(Nc1ccc(S(=O)(=O)NC2=NCCCCC2)cc1)c1ccc2ccccc2n1	KB-V1 MDR tox 23µM
COc1cc(/C=N/Nc2ccc3ccccc3c2)ccc1OC(=O)c1ccco1	none
OC(CNC1CCCCCC1)COc1cccc2ccccc12 (centres undefined)	KB-3-1 tox inconclusive, SW480 rereplic 18µM, KB-V1 MDR tox 21µM
O=C(Nc1ccc(CN2CCOCC2)cc1)c1ccc(Cl)cc1	KB-3-1 tox inconclusive, KB-V1 MDR tox 9.2µM
COc1ccc(C(C)=O)cc1COc1cccnc1[N+](=O)[O-]	MCF10A rereplic inconclusive, SW480 rereplic inconclusive, KB-V1 MDR tox 15µM
Cc1ccc(NC(=O)c2cc3c(s2)CCCC3)cc1S(=O)(=O)Nc1ccccc1Cl	KB-3-1 tox inconclusive, SW480 rereplic inconclusive, KB-V1 MDR tox inconclusive
CC(=O)N1CC(O)CC1C(=O)O (centres undefined)	none (no result: KB-3-1 tox, KCNH2 WT inh, KCNH2 3.1 inh, KB-V1 MDR tox)
COC(=O)c1cc(S(=O)(=O)NCC2CCN(CCc3cccs3)CC2)c[nH]1	SW480 rereplic inconclusive
COc1ccc(-c2ccccc2[C@H]2[C@@H]3C=CC[C@@H](C)[C@@H]3C(=O)N2Cc2ccccc2)cc1	MCF10A rereplic 23.1µM, SW480 rereplic inconclusive
CCCCCc1cc[n+](CC(=O)c2ccccc2)cc1	none (no result: MCF10A rereplic, SW480 rereplic, KCNH2 WT inh, KCNH2 3.1 inh)
O=C(CSc1nc2cc3ccccc3cc2[nH]1)Nc1ccc(F)cc1	KB-V1 MDR tox 16µM!
CC(C)(C)C(=O)/C(=C/c1ccc(Cl)cc1)n1cncn1	KB-3-1 tox inconclusive, MCF10A rereplic 6.5µM, SW480 rereplic inconclusive, KB-V1 MDR tox inconclusive
CCCCC(=O)OC1CCC2C3CCc4cc(O)ccc4C3CC[C@]12C (some centres undefined)	MCF10A rereplic 19µM (no result: KB-3-1 tox, KCNH2 WT inh, KCNH2 3.1 inh, KB-V1 MDR tox)
CC(=O)N1CC(=O)N=C1SCC(=O)Nc1nc(C)c(-c2ccccc2)s1	KB-3-1 tox inconclusive, MCF10A rereplic inconclusive, KB-V1 MDR tox 13µM

Screens as filed in PubChem BioAssay.
